EP2 modulator – EP2 receptor (human) modulation. P43116. EP2-expressing cells, cAMP HTRF FRET, PGE2 co-stimulation. induction, % at 25 µM. 0.83% of 260,000 active;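 active = compounds whose cAMP rise, as percent of the full-agonist control response, exceeds 60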;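 also: rat C6 glioma line stably carrying human EP2 under a CMV promoter; the protocol text gives 20 µM as final concentration; 100% = response of wells given 1 µM PGE2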
SKN-1 block – blocks SKN-1 activity in C. elegans; 0.49% of 360,000 active; C. elegans VP596 Pgst-4::GFP/RFP ratio, acrylamide-induced, 24 h; inhibition, % at 21.8 µM;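 active = interference check ratio from 0.5 to 1.5 plus GFP to RFP signal ratio inhibition reaching or exceeding a fixed threshold, cut at about 30% in these data, passing the limit was not always enough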
NR1D1 modulator – modulators of human Rev-erb alpha DNA binding; 0.79% of 370,000 active; Rev-erbα–FITC-DNA binding, fluorescence polarization, 90 min; P20393; activity, % at 10 µM;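 active = activity above about 14%, limit read from the data; passing the limit was not always enough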;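 also: 0% = DMSO wells with 35 nM protein and 100% = DMSO wells with 750 nM protein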
Target sequence (P20393 whole entry, looked up): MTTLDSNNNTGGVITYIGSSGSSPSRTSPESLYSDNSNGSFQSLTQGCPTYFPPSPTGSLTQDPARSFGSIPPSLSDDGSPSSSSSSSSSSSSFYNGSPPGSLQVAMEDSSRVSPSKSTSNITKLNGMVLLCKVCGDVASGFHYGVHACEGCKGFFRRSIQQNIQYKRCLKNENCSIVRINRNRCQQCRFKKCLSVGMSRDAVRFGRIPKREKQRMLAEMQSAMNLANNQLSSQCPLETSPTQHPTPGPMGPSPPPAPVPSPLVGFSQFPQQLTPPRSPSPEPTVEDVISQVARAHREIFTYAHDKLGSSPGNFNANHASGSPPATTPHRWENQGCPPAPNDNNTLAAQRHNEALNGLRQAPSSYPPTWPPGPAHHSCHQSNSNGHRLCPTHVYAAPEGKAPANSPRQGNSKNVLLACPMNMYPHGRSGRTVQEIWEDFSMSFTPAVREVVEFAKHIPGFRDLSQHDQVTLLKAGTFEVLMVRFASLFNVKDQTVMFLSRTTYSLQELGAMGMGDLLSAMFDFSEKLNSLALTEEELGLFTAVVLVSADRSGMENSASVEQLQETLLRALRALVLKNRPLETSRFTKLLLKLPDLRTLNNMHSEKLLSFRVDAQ
PG9 Ab binder – binds the HIV-1 gp120 antibody PG9; TR-FRET gp120-PG9 antibody binding; inhibition, % at 6.7 µM; 0.43% of 360,000 active; AID 624416; in the data active = inhibition above about 8.5%
RAM network inh – inhibitors of the yeast RAM network; S. cerevisiae dse1pr::URA3 reporter, 5-FOA growth OD615, 2 d; analog-sensitive cbk1-as2 kinase mutant strain; inhibition, % at 50 µM; 1.8% of 190,000 active;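 active = inhibition above a set limit, 3 SD over mean compound inhibition, cut at about 8.4% in these data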;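 also: 0% = DMSO-only wells with no growth and 100% = 10 µM 1-NA-PP1 full growth; inhibition rescues growth on 5-FOA so higher OD means more RAM inhibition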
EP2 antag – EP2 receptor (human) inhibition | P43116 | C6 glioma cells expressing human EP2, cAMP TR-FRET; cells stimulated with saturating PGE2 | inhibition, % at 25 µM | 0.52% of 260,000 active;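 active = percent inhibition above 40 after rounding to a whole number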;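 also: rat C6 glioma host cells with rolipram phosphodiesterase inhibitor present; the protocol text gives 20 µM as final concentration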
RAM efflux-def – RAM network inhibitors in efflux-deficient yeast; max inhibition, %; 1,200 tested, under 10 active; shares compounds with RAM network inh; S. cerevisiae efflux-deficient reporter strain, 5-FOA growth OD615, 2 days; call rule not given here;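 also: plate controls were vehicle for no effect and reference inhibitor for full effect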
* = called active by the depositor. Shown are actives, neighbours in structure and some others; about 2.9% of the full set was active somewhere.

How did Cc1cccc(OCc2nnc(SCC(=O)c3ccccc3)o2)c1 do in these assays?
EP2 modulator: -7.4; SKN-1 block: 14.8; NR1D1 modulator: 6.8; PG9 Ab binder: 0.6; RAM network inh: 12.1*; EP2 antag: 8.9; RAM efflux-def: 1.8

What do the screens show for `CSc1ccc(Cl)c(C(=O)NCCOc2cc(C)ccc2C(C)C)c1`?
EP2 modulator: 5.5; SKN-1 block: 6.3; NR1D1 modulator: 0.9; PG9 Ab binder: 1.4; RAM network inh: 12.8*; EP2 antag: -3.5; RAM efflux-def: 2.4

Results for CCOc1ccccc1C1C(C#N)=C(SCC(N)=O)NC(=O)C1C(=O)OC (stereo not drawn) ?
EP2 modulator: -2.6; EP2 antag: 4.7

Results for O=C(CCOc1ccccc1)Nc1cccc(S(=O)(=O)Nc2ccccc2Cl)c1 ?
EP2 modulator: 2.6; SKN-1 block: 2.1; NR1D1 modulator: -0.4; PG9 Ab binder: 0.0; RAM network inh: 17.6*; EP2 antag: 5.2; RAM efflux-def: 1.5

How did CC(C)C(=O)N1CCN(c2ccc(NC(=O)C(C)(C)C)cc2)CC1 do in these assays?
EP2 modulator: 8.7; EP2 antag: 8.6

Results for OCCCc1nc2ccccc2n1CCCCOc1ccc(Cl)cc1 ?
EP2 modulator: -42.1; EP2 antag: 15.2

Results for C=CCSc1nnc(-c2cccc3ccccc23)o1 ?
SKN-1 block: -3.5; NR1D1 modulator: -8.6; PG9 Ab binder: -1.0

Results for COc1ccc(C(=O)/C=C/C(=O)N(CC(=O)NCCC(C)C)Cc2cccs2)c(O)c1 ?
EP2 modulator: -85.2; SKN-1 block: -8.4; NR1D1 modulator: 0.7; PG9 Ab binder: 0.2; RAM network inh: 11.8*; EP2 antag: 13.5; RAM efflux-def: 6.6

Results for COc1ccc(-c2nc3ccccn3c2NC2CCCC2)cc1O ?
EP2 modulator: -10.2; EP2 antag: 18.6

Results for CC(C)CCNC(=O)c1cc(-c2ccco2)nc2ccccc12 ?
EP2 modulator: -13.8; SKN-1 block: -4.4; NR1D1 modulator: 5.3; PG9 Ab binder: 4.2; RAM network inh: 4.4; EP2 antag: 5.5

What do the screens show for `C=CCn1c(C)cc(C(=O)COC(=O)/C=C/c2cccc(OC)c2)c1C`?
EP2 modulator: -21.2; SKN-1 block: -1.3; NR1D1 modulator: 3.2; PG9 Ab binder: -1.0; RAM network inh: 19.7*; EP2 antag: 3.3; RAM efflux-def: 5.4

What do the screens show for `CCC(C)[C@@H](CN(N=O)[C@@H](Cc1ccccc1)CN(C)N=O)N(CCc1ccccc1)N=O` (stereo partly drawn)?
EP2 modulator: 17.6; SKN-1 block: 2.4; RAM network inh: 30.5*; EP2 antag: 10.2; RAM efflux-def: 3.5

What do the screens show for `CCCc1ccc(/C=C2\C(=O)c3ccccc3C(O)=C2C(=O)OCC)cc1`?
EP2 modulator: 41.0; RAM network inh: 11.5*; EP2 antag: 7.1; RAM efflux-def: 3.6

Results for COc1cccc(N/C(SCc2cccc([N+](=O)[O-])c2)=C(/C#N)C(=O)NCc2cccs2)c1 ?
EP2 modulator: 13.1; SKN-1 block: 10.5; NR1D1 modulator: 1.0; PG9 Ab binder: -2.4; RAM network inh: 17.1*; EP2 antag: 5.6; RAM efflux-def: 4.3

Results for COc1nc2c(c(=O)n(C)c(=O)n2C)n1Cc1ccc(C#N)cc1 ?
EP2 modulator: -13.9; EP2 antag: 7.4

What do the screens show for `Cc1ccc(-c2nc3sc4c(c3c(=O)n2N)CC(C)(C)OC4)cc1`?
EP2 modulator: -6.2; SKN-1 block: 17.4; NR1D1 modulator: 15.5; PG9 Ab binder: 0.0; RAM network inh: 0.7; EP2 antag: 5.8

How did CCOC(=O)c1oc2ccc(Br)cc2c1CSc1nnc(C)s1 do in these assays?
EP2 modulator: 14.2; SKN-1 block: -6.4; NR1D1 modulator: -5.4; PG9 Ab binder: 0.2; RAM network inh: 17.4*; EP2 antag: 12.3; RAM efflux-def: 2.0

How did Cc1ccc2cc(C#N)c(SCC(=O)Nc3cccc(Cl)c3)nc2c1 do in these assays?
EP2 modulator: 5.0; EP2 antag: 6.9

How did COc1cc(-c2cc(C(=O)NCc3ccco3)c3ccccc3n2)cc(OC)c1OC do in these assays?
SKN-1 block: -11.6; NR1D1 modulator: -3.1; PG9 Ab binder: 0.1

Results for Cc1ccnc(NC(=O)C2CC(=O)N(c3ccccc3)C2)c1 (stereo not drawn) ?
EP2 modulator: -13.4; EP2 antag: 9.8

Results for Cc1cc(S(=O)(=O)NCCC2=CCCCC2)ccc1-n1cnnn1 ?
EP2 modulator: -60.8; EP2 antag: 9.0

How did Cc1ccc(NC(=O)CSc2nnc(Cc3ccccc3)o2)cc1 do in these assays?
EP2 modulator: 22.8; SKN-1 block: 8.4; NR1D1 modulator: 1.8; PG9 Ab binder: 0.8; RAM network inh: 0.1; EP2 antag: 7.4

Results for CCCC(CCC)=NNc1ccc(S(=O)(=O)Nc2ccccc2OC)cc1[N+](=O)[O-] ?
EP2 modulator: 21.1; SKN-1 block: -1.1; NR1D1 modulator: 0.2; PG9 Ab binder: 0.1; RAM network inh: 16.1*; EP2 antag: 12.4; RAM efflux-def: 2.1

What do the screens show for `COc1ccc(CNC(=O)COC(=O)c2cc3sccc3n2C)cc1`?
EP2 modulator: -59.4; EP2 antag: 2.9

What do the screens show for `O=C(COc1ccc2c(c1)C(=O)CC1(CCCCC1)O2)NCc1ccccc1`?
EP2 modulator: 0.8; SKN-1 block: 0.4; NR1D1 modulator: 0.0; PG9 Ab binder: -1.3; RAM network inh: 11.7*; EP2 antag: 5.7; RAM efflux-def: 2.0

What do the screens show for `CCOc1ccc2[nH]c(=O)c(CN(C3CCCCC3)C(c3nnnn3C(C)(C)C)C(C)C)cc2c1` (stereo not drawn)?
EP2 modulator: -9.7; EP2 antag: 14.6

How did N#Cc1nc(COc2ccccc2)oc1N1CCCCC1 do in these assays?
EP2 modulator: 8.3; SKN-1 block: 13.1; NR1D1 modulator: 3.5; PG9 Ab binder: -1.5; RAM network inh: -0.5; EP2 antag: 9.7

What do the screens show for `Cc1cc(C)cc(OCc2nnc(SCC(=O)c3ccccc3)o2)c1`?
EP2 modulator: 6.0; SKN-1 block: 2.0; NR1D1 modulator: 0.2; PG9 Ab binder: 0.7; RAM network inh: 8.2; EP2 antag: 3.3
